Assay results published in PubChem BioAssay (NCI).
About 79,000 compounds went through this panel and 15% of them were active in at least one assay; those are over-represented in the sample as a whole. No stated cut-off is given here; in the data, active means growth inhibition above about 70%; inactive means the rest.

Key:
[1] = NCI Yeast Anticancer Drug Screen. Data for the rad50 strain (AID 155);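 further: 0% = growth of vehicle-only cultures of the same strain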; conditions: S. cerevisiae rad50 strain growth inhibition; at 50.0 µM; active compounds read high
Procedure, shortened: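 Genetically altered yeast (DNA repair pathway); compound treatment; growth inhibition vs vehicle ctrl.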

[2] = NCI Yeast Anticancer Drug Screen. Data for the mec2-1 strain (AID 157); conditions: S. cerevisiae mec2-1 strain, at 50.0 µM, active compounds read high
Procedure, shortened: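 Mutant yeast (mec2-1) grown with compound; growth inhibition relative to vehicle control reported.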

[3] = NCI Yeast Anticancer Drug Screen. Data for the sgs1 mgt1 strain (AID 161);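 further: 0% = growth of cultures given vehicle only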; conditions: S. cerevisiae sgs1 mgt1 strain, at 50.0 µM, active compounds read high
Procedure, shortened: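 Growth of a repair-deficient yeast mutant was monitored after compound treatment and expressed as inhibition relative to vehicle-treated cultures.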

[4] = NCI Yeast Anticancer Drug Screen. Data for the cln2 rad14 strain (AID 165);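 further: 0% = growth equal to vehicle treated cultures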; conditions: S. cerevisiae cln2 rad14 strain, at 50.0 µM, active compounds read high
Procedure, shortened: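 Readout is yeast growth inhibition versus vehicle-treated controls, using a strain with cln2 and rad14 alterations exposed to compound.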

[5] = NCI Yeast Anticancer Drug Screen. Data for the bub3 strain (AID 167); conditions: S. cerevisiae bub3 mutant strain, at 50.0 µM, active compounds read high
Procedure, shortened: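 Yeast carrying a defined mutation is treated with each compound, and growth is compared with that of vehicle-exposed cells to give inhibition.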

[6] = NCI Yeast Anticancer Drug Screen. Data for the mlh1 rad18 strain (AID 175); conditions: S. cerevisiae mlh1 rad18 strain growth inhibition; at 50.0 µM; active compounds read high
Procedure, shortened: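 Genetically defined yeast (DNA repair-deficient) exposed to compounds; growth inhibition determined relative to vehicle.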

Measured: growth inhibition

CC(=O)OC1CCC2(C)OC(=O)CC2C1 (centres undefined)
inactive: [1] 2.2% | [2] 8.55% | [3] 6.9% | [4] -41.9% | [5] 9.6% | [6] 1.4%

Cc1ccccc1NC(=O)CSC#N
inactive: [1] 10.2% | [2] 7.35% | [3] 1.7% | [4] 20.1% | [5] -12.6% | [6] 8.75%

COc1nc(SC)nc2[nH]ccc12
inactive: [1] -1% | [2] 9.75% | [3] -4.2% | [4] -6.6% | [5] -6.35% | [6] -9.1%

CC1=NN(C(=O)c2ccncc2)C(=O)C1N=Nc1ccc([N+](=O)[O-])cc1Cl (centres undefined)
inactive: [1] 47.1% | [2] 9.95% | [3] 21.3% | [4] -26.1% | [5] -2.1% | [6] 14.1%

OC1CCC(C#CC#CC2CCC(O)CC2)CC1 (centres undefined)
inactive: [1] 2.05% | [2] -34.2% | [3] 3.05% | [4] 2.25% | [5] -23.7% | [6] -1.7%

Cc1cccc(/C=N\N=C\c2cccc(C)n2)n1
inactive: [1] 3.9% | [2] -10.2% | [3] -3.25% | [4] -3% | [5] -1.45% | [6] 23.3%

Cc1cccc(/C=C/c2cccc[n+]2[O-])[n+]1[O-]
inactive: [1] 3.1% | [2] -11.2% | [3] -19.9% | [4] -31.8% | [5] -0.2% | [6] -5.25%

CCOC(=O)C1(C(O)(C2CC2)C2(C(=O)OCC)CC2)CC1
inactive: [1] -9.1% | [2] -11.6% | [3] -12.3% | [4] -29.9% | [5] 13.1% | [6] 5.45%

Ic1cc2c(cc1CNCc1ccccc1)OCO2
inactive: [1] 11.7% | [2] -19.6% | [3] 26.7% | [4] -56.4% | [5] 2.6% | [6] 7.2%

O=C(O)Cc1cccc2nnnn12
inactive: [1] 14.2% | [2] -17.8% | [3] -7.5% | [4] 15.1% | [5] -4.75% | [6] 23.9%

Cc1ccc2c(=O)[nH]cnc2c1
inactive: [1] -10.4% | [2] -23.2% | [3] 4.45% | [4] -7.6% | [5] 2% | [6] -2.15%

CCCCCCCCCCCCCCCC(=O)Nc1ccn(C2OC(CO)C(O)C2O)c(=O)n1 (centres undefined)
inactive: [1] -1.45% | [2] -19.9% | [3] 6.75% | [4] 10.1% | [5] -6.8% | [6] -14.7%

CC(=O)NC(C=O)OCC=O (centres undefined)
inactive: [1] 0% | [2] 17.9% | [3] -22.3% | [4] 0.55% | [5] -29.1% | [6] -46.9%

CCOc1c[n+](C)c(/C=C/c2ccccc2)s1
inactive: [1] 3.15% | [2] -11.6% | [3] -3.25% | [4] -9.3% | [5] -0.45% | [6] -20.9%

C=CCCCCCCCCC(=O)NCC1CC1
inactive: [1] -10.8% | [2] -7.1% | [3] 2.5% | [4] -44.8% | [5] -27.9% | [6] -4.75%

CC(CC(O)CCCN(C)C)CC(C)(C)C (centres undefined)
inactive: [1] 46.5% | [2] 39.8% | [3] 43.4% | [4] 22.1% | [5] 24.3% | [6] 37.5%

CCCc1c(C(=O)OCC)[nH]c(C(=O)CCC(=O)c2[nH]c(C(=O)OCC)c(CCC)c2C(=O)OCC)c1C(=O)OCC
inactive: [1] 20.2% | [2] -13.5% | [3] -10.9% | [4] -19.4% | [5] -15.7% | [6] 2.35%

CCN(CC)Cc1cc(Nc2ccnc3ccc4nn(C)nc4c23)ccc1O
inactive: [1] -16.4% | [2] -19.4% | [3] -28.1% | [4] 4.45% | [5] 6.65% | [6] -1.75%

CCC(CO)c1ccccc1 (centres undefined)
inactive: [1] -3.6% | [2] -17.7% | [3] -3.1% | [4] -25.4% | [5] -3.1% | [6] -12.1%

CC1(C)OC2COC(c3[nH]nc4c(=O)[nH]c(=O)[nH]c34)C2O1 (centres undefined)
inactive: [1] 1.1% | [2] -5.65% | [3] -26.9% | [4] -20.8% | [5] -64.3% | [6] -5%

Nc1c(Br)cc(Br)cc1-c1cc(Br)cc(Br)c1N
inactive: [1] 3.65% | [2] 17% | [3] 10.4% | [4] 5.3% | [5] 13.4% | [6] 24.4%

Nc1ccc2c(c1)NCC2
inactive: [1] -27.6% | [2] -45.7% | [3] -17.1% | [4] 12.1% | [5] -14.9% | [6] -16.6%

Cc1cccc([N+](=O)[O-])c1C
inactive: [1] 13.7% | [2] -10.4% | [3] 7.3% | [4] 23.4% | [5] 10.8% | [6] -15.6%

C/C=C1\CN2CCc3c([nH]c4ccccc34)C2CC1CCO (centres undefined)
inactive: [1] -16.8% | [2] -10.9% | [3] -5.4% | [4] 12.7% | [5] -26.7% | [6] -24.9%

O=C1CC(=O)N(CCc2ccccc2)S(=O)(=O)N1CCc1ccccc1
inactive: [1] -8.9% | [2] -21.4% | [3] -14.2% | [4] 30.4% | [5] -15.2% | [6] -32.8%

CNC(=O)OCCC(OC(=O)NC)C1CCC2C3CCC4CC(OC(=O)c5ccccc5)CCC4(C)C3CCC12C (centres undefined)
inactive: [1] 37% | [2] 1.7% | [3] 4.9% | [4] 23.3% | [5] -4% | [6] 8.8%

NC(=O)NCc1ccc(CNC(N)=O)cc1
inactive: [1] 11.3% | [2] 15.1% | [3] -2.9% | [4] -61.5% | [5] 3.25% | [6] 3.35%

COC(=O)c1cncc(C(=O)OC)c1
inactive: [1] -3.9% | [2] -12% | [3] 2.75% | [4] -2.35% | [5] 1.95% | [6] 12.8%

OCc1ccc(-c2ccccc2)cc1
inactive: [1] 4.4% | [2] -14.6% | [3] 4.6% | [4] 8% | [5] 3.7% | [6] 28.8%

O=C1CN(Cc2ccccc2)CCO1
inactive: [1] 4.95% | [2] -4.3% | [3] -3.55% | [4] 0.9% | [5] 10.5% | [6] 1.4%

CCc1cnccc1C
inactive: [1] 10.3% | [2] -14.9% | [3] -19.1% | [4] 6.25% | [5] 6.45% | [6] -9.75%

NC(=O)Cc1[nH]ccc1C(=O)O
inactive: [1] 9.4% | [2] -9.75% | [3] -0.05% | [4] -18.6% | [5] -4.15% | [6] 12.1%

C=CCOC(=O)Oc1ccc(Cl)cc1Cl
inactive: [1] 9.75% | [2] 0.3% | [3] 3.3% | [4] -10.3% | [5] 21.4% | [6] 18.5%

COc1ccc(C(=O)Oc2ccccc2C)cc1
inactive: [1] 5.9% | [2] -26.4% | [3] -6.1% | [4] -11% | [5] -6.8% | [6] -1.95%

CCOC(=O)N1CCc2cc(OC)c(OC)c3c2c1cc1cc(OC)c(OC)cc13
inactive: [1] -9.2% | [2] 18.9% | [3] -4.55% | [4] -35.5% | [5] 16.1% | [6] 16.4%

COc1ccc(C2OC3=C(Nc4ccc(Cl)cc4N3)C2=O)c(OC)c1 (centres undefined)
inactive: [1] -9.1% | [2] -30.9% | [3] -28.1% | [4] -29.9% | [5] -42.2% | [6] -28.8%

O=C(O)CCSc1ccccc1
inactive: [1] 25.2% | [2] -23.4% | [3] -13.8% | [4] -73% | [5] -3.45% | [6] 20.1%

Cc1ccc(Cc2nn(C)c(=O)n2N)cc1
inactive: [1] -7.1% | [2] -2.5% | [3] 18.6% | [4] -3% | [5] -13.1% | [6] -18.9%

CN1C2CCC1C1N=NN(c3cc(C(F)(F)F)cc(C(F)(F)F)c3)C1(N1CCOCC1)C2 (centres undefined)
inactive: [1] -20.9% | [2] -9.6% | [3] -27.7% | [4] 0.35% | [5] -11.9% | [6] -21.8%
